Results published in the OligoGym collection.

These sequences were tested against ERCC8 (assay: pooled miR-30 sensor sort-seq; sequence = guide strand). Settings: shRNA.
Also: reference of the scale not given here.

In order of rising sensor-assay potency score (higher = more potent):
1. TCTAGTACCAACTGCTACCAAA  -1.28
2. TTGACTAAATAAACTATACAGA  -1.03
3. TTCGATTATCTGTACCAACAGT  -0.994
4. TAACTTTCCCATTATGAGCAGT  -0.724
5. TAATCAAACATCCTGATGCTCT  -0.532
6. TTGTAATGTATTTGTATCCCAT  -0.441
7. TTCTTTCAACATCTCTGTCTTT  -0.331
8. TTTCTTGTCTGTGACCCTGTAG  -0.264
9. TCACACCATCTGAACCACCTGA  0.0366
10. TCTTTCAACATCTCTGTCTTTA  0.0508
11. TTTGACTGAAATACACAGCAGT  0.0965
12. TATAGTTCATAAAATCTGCTGA  0.347

The sequences below were run against ERG in the same assay as above. Settings: shRNA.

In order of falling sensor-assay potency score (higher = more potent):
1. TTACATTCCATTTTGATGGTGA  0.928
2. TAACAAGATGTTGACGTCTGGA  0.51
3. TTTCTTTGGCACTTTGTCCTTA  0.442
4. TAAGACTTCAGTAACTCCCTCC  0.34
5. TGGAAGTCGAACTTGTAGGCGT  0.335
6. TTGAGACAGCCAATCCTGCTGA  0.276
7. TTCTGTAGTAAGACTTCAGTAA  0.212
8. TAAATCTGTGTTTCTAGCATGC  0.0224
9. TAAAATGGCATTATAAACGGTA  -0.0295
10. TATTGCTTTAGTTTCATCCCAG  -0.25
11. TTTCTAGCATGCATTAACCGTG  -0.322
12. TTCTTTGGCACTTTGTCCTTAA  -0.383
13. TTCTCCTCCATGTAGCTGCCGT  -0.46
14. TTTTGATTCATGTTCTCCGATA  -0.485
15. TACATTTCTTAAGACCACTTTC  -0.508
16. TTATCGTAGTTCATGTTGGGTT  -0.512
17. TAGCATGCATTAACCGTGGAGA  -0.638
18. TTCTAGCATGCATTAACCGTGG  -0.659
19. TCATCTTGGAAGTCTGTCCATA  -0.884
20. TCTTGTCATAGTAGTAACGGAG  -1.01
21. TTCTTGTCATAGTAGTAACGGA  -1.05
22. TGCTTCTACATACACTGTCTTT  -1.13
23. TATTCGTGACATTTTTAGCATC  -1.17
24. TAAGACTTCATGCTTCTACATA  -1.33

These sequences were tested against ERICH1 in the same assay as above. Settings: shRNA.

In order of rising sensor-assay potency score (higher = more potent):
1. TATACATTTAACTTAACAGAAT  -1.58
2. TTCTTTGATTTATGCTTCCTAA  -1.05
3. TATTGTGGTGCCATCTGTGTGC  0.019
4. TTATTTTTGCTTATTGTGGTGC  0.19
